# Results with a measured potency or affinity are listed apart. The source made the active and inactive calls.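 The calls were made as follows: active = compounds lowering fluorescence with a fitted half-maximal concentration at or below a set limit tied to top dose; inconclusive = flat curve with 30 to 70% inhibition, or poor fit; inactive = the rest.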
# Biological target: Caspase-9 (Homo sapiens) (UniProt P55211)
# Test: caspase-9 enzyme inhibition, dose response, selectivity assay for caspase-6 inhibitor project, biochemical, fluorescence, plate reader, cherry-picked samples (AID 743293)
# Conditions: purified caspase-9, Z-LEHD-R110 cleavage fluorescence; series mostly up to 35 µM
# Sequence of Caspase-9 (Homo sapiens) (P55211 whole entry, looked up): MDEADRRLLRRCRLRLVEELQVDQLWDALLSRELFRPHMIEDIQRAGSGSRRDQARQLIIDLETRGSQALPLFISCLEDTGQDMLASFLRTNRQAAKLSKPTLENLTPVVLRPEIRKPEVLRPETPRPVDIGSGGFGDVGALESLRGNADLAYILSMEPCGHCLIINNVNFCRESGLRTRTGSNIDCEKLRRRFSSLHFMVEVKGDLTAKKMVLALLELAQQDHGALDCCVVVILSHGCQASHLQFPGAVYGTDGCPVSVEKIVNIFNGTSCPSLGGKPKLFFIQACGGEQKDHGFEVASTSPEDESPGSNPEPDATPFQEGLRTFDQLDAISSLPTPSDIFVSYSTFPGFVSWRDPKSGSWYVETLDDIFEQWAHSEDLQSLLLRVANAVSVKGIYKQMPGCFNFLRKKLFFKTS
row,SMILES,outcome
1,O=c1oc(-c2ccccc2)nc2sc3c(c12)CCC3,inactive
2,O=C(O)C1Nc2c(Cl)cc(Cl)c(Cl)c2C2C=CCC12 (centres undefined),inactive
3,Oc1cc(O)cc(C=Cc2ccc(O)c(O)c2)c1,inactive
4,Cc1cc(C=O)c(C)n1-c1ccc(Cl)c(C(=O)O)c1,inactive
5,Cn1cnnc1SCC(=O)Nc1ncc([N+](=O)[O-])s1,inactive
6,COc1cc(NCCCCC(C)N)c2nccc(C)c2c1 (centres undefined),inactive
7,Cc1cccc(NC(=O)CNC(=O)c2cccc(-n3cccc3)c2)c1C,inactive
8,CCOc1ccc2nc3cc(NCc4ccc(OC)cc4)ccc3c(N)c2c1,inactive
9,O=C(O)/C(=C\c1ccc(Cl)c([N+](=O)[O-])c1)c1ccc(S(=O)(=O)N2CCCC2)s1,inactive
10,COc1ccc(NC(=O)CN(C)C(=O)c2cccc(-n3cccc3)c2)cc1,inactive
11,CNS(=O)(=O)c1cccc(C(=O)OCC(=O)N2c3ccccc3NC(=O)C2(C)C)c1,inactive
12,COc1ccc([N+](=O)[O-])cc1NC(=O)CCS(=O)(=O)c1ccc(Br)cc1,inactive
13,O=C(O)CCc1ccc(-c2ccc(Br)cc2)n1CC(=O)O,inactive
14,Cc1ccc(C)c(NC(=O)CN(C)C(=O)c2cccc(-n3cccc3)c2)c1,inactive
15,O=c1cc2c(=O)oc3cc(O)c(O)oc3c2c(O)c1O,inactive
16,CCCCNC(=O)c1nc(C2CCNCC2)oc1-c1cccc(C(F)(F)F)c1,inactive
17,CCN(CC)CCCC(C)n1c2nc(=O)[nH]c(=O)c-2nc2cc(Cl)ccc21 (centres undefined),inactive
18,CCOC(=O)[C@H](Cc1c[nH]c2ccccc12)NC(=O)CN=[N+]=[N-],inactive
19,O=C(O)CC(CCc1ccccc1)OC1OC(CO)C(O)C(O)C1O (centres undefined),inactive
20,COc1cc(-c2ccc(Nc3ccccc3C(=O)O)c(OC)c2)ccc1Nc1ccccc1C(=O)O,inactive
21,O=C1CN(C(=O)COC(=O)c2ccc([N+](=O)[O-])s2)c2ccccc2N1,inactive
22,Cc1cc(C=O)c(C)n1-c1cc(C(=O)O)cc(C(=O)O)c1,inactive
23,COc1ccc(C(=O)OCC(=O)Nc2ncc([N+](=O)[O-])s2)cc1OC,inactive
24,O=C(O)C1CCCCC1C(=O)Nc1cccc(Br)c1 (centres undefined),inactive
25,CCCN(C(=O)c1cccc(-n2cccc2)c1)c1c(N)n(Cc2ccccc2)c(=O)[nH]c1=O,inactive
26,O=C(CCO)c1ccc(O)cc1,inactive
27,COc1ccc(NS(=O)(=O)c2ccc3c(c2)[C@H]2C=CC[C@H]2[C@@H](c2ccc(C(=O)O)cc2)N3)cc1,inactive
28,CCCCN(C(=O)c1cccc(-n2cccc2)c1)c1c(N)n(CCC)c(=O)[nH]c1=O,inactive
29,O=P(c1ccccc1)(c1ccccc1)c1cc(S(=O)(=O)O)ccc1O,inactive

# — PubChem BioAssay AID743293 (Broad Institute, 2014)
